# Compounds with a hit are over-represented: about 11% of the library has one in this group of screens.
# NS1 function inh: influenza NS1 inhibition. Potency, µM (doses to about 46.1 µM), inactives show at the highest dose activity, positive = more growth. 0.4% of 270,000 active; calls by dose curve; also: actives are rising curves; nearly all actives have a fitted effect of over 50% in size
#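 In this qHTS, NS1 from influenza A is expressed in budding yeast, where it slows growth. Cells are switched from glucose to 2% galactose medium (pH 6.0, -URA), treated with compound, and growth recovery is read at OD600.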
# Pf growth 48h: P. falciparum growth inhibition at 48 hours (one generation). 5.9% of 310,000 active. P. falciparum luciferase growth in erythrocytes, 48 h. Potency, µM (titrated, usually from 28.7 µM), without a hit: at the highest dose activity change, negative = inhibition, actives largely listed as inhibitors; also: % is scaled to controls: 0 for no effect and ±100 for the full control effect
#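 Cell-based growth assay: transgenic P. falciparum expressing firefly luciferase, cultured in red cells within RPMI 1640 containing 0.5% w/v Albumax, 24 mM bicarbonate and gentamycin. A drop in luciferase activity indicates inhibition.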
# Pf growth 96h: P. falciparum growth inhibition at 96 hour, primary screen for plastid delayed-death inhibitors. P. falciparum luciferase reporter growth, 96 h. Potency, µM (top dose mostly 28.7 µM), without a hit: at the highest dose activity change, negative = inhibition, actives largely listed as inhibitors. 6.9% of 320,000 active; also: % is scaled to controls: 0 for no effect and ±100 for the full control effect
#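 Plates of compound plus infected erythrocytes (2% hematocrit, 0.05% parasitemia final) incubate 96 hours, 37 C, 5% CO2. Detection reagent added; reduced luminescence from the parasites' luciferase reporter flags inhibition.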
# AMA1-RON2 inh: inhibitors of Plasmodium falciparum AMA1-RON2 interaction; AlphaScreen AMA1-biotinylated RON2 peptide binding; Potency, µM (titrated, usually from 58.2 µM), for the others: at the top dose activity change, negative = inhibition, actives largely listed as inhibitors; 0.2% of 360,000 active; AID 720542;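 also: 0% = vehicle wells and -100% = peptide control; nearly all actives have a fitted effect of over 45% in size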
#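 AMA1 (3D7) with his tag at 25 nM final met compounds first, then biotinylated RON2 peptide at 25 nM; detection used donor plus acceptor beads, 10 µg/mL apiece, read by AlphaScreen after 30 min at room temperature.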
# Sm TGR block: blocks Schistosoma mansoni thioredoxin glutathione reductase. Q962Y6. Potency, µM (top dose mostly 114 µM), without a hit: top-dose activity change, negative = inhibition, hits mostly inhibitors. AID 485364. purified TGR, DTNB reduction, TNB absorbance 405 nm. 3% of 360,000 active; also: % is scaled to controls: 0 for no effect and ±100 for the full control effect; nearly all actives have a fitted effect of over 60% in size
#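 TGR 20 nM + NADPH 100 uM (dispensed conc.), cpd preinc 15 min RT; start with NADPH (500 uM addition) then DTNB (15 mM addition). Kinetic TNB absorbance, 405 nm filter. Four-parameter Hill fit across titration.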
# Active calls of the source: *; u = inconclusive; x = no result shown; [ ] = another dose, or the depositor's remark. Unless noted, calls follow the shape of the dose curve; as a rule, active = well fitted curve in the direction sought with a large enough effect; inconclusive = small, poorly fitted or top-dose-only effect, or another doubt; inactive = no such curve, though single readings can be large; an effect the other way counts as inactive or inconclusive. Potency is read from the fitted curve at half-maximal effect.
SMILES,NS1 function inh,Pf growth 48h,Pf growth 96h,AMA1-RON2 inh,Sm TGR block
CC(=O)c1cccc(NC(=O)c2ccc3c(c2)CCN3S(=O)(=O)c2ccccc2)c1,11%,u,12µM*,6%,-17%
C=C(C)COc1cc2oc(=O)c(CC(=O)N3C[C@H]4C[C@@H](C3)c3cccc(=O)n3C4)c(C)c2cc1Cl,11%,-17%,10µM*,-2%,u
CC[C@@H]1[C@H]2CCCC(=O)N3CC[C@@H](C[C@@H]1OC(=O)NCc1ccccc1)[C@@H]23,11%,29%,u,1%,35µM*
CCC(Sc1nc(C)cc(C)n1)C(=O)NC1=NN=C(c2ccc(C)cc2)CS1 (stereo unspecified),11%,u,10µM*,20%,1%
CC1=NN(c2ccccc2)C(=O)C1N=Nc1ccc(C)cc1 (stereo unspecified),x,24%,10µM*,x,-6%
CCOC(=O)[C@]12CCC=C1N(Cc1cccc3ccccc13)C(=O)[C@H](CC(=O)NCCc1ccccc1OC)C2,x,x,x,-24%,x
C=CCOc1ccccc1OC[C@H](O)CNC(C)C,x,-25%[12.8 µM],u,x,x
CCN1CCN(C(c2ccccc2)c2c(O)cc(C)n(Cc3ccco3)c2=O)CC1 (stereo unspecified),x,x,x,x,4.5µM*
O=C(NCCc1ccc(Cl)cc1)C1=CC=CN2CCS(=O)(=O)N=C12,x,-14%,-30%,-11%,2%
COc1ccc(C(=O)C[n+]2cccc(C)c2C)cc1[N+](=O)[O-],-3%,7.4µM*,6%,-1%,-3%
CC1CN(c2nc(-c3ccc(Br)cc3)nnc2-c2ccccc2)CC(C)N1 (stereo unspecified),-3%,u,8.3µM*,-1%,12%
Cc1onc(-c2c(Cl)cccc2Cl)c1C(=O)N1CCc2ccccc21,-10%,8.3µM*,0%,-11%,27%
CCOC(=O)c1c(C)[nH]c(C2=NNC(=Nc3ccccc3)SC2)c1C,18%,3.3µM*,3.7µM*,19%,-13%
Cc1cccc(C)c1NC(=O)CSc1nnc(NC(=O)c2ccccc2C(=O)O)s1,-2%,0%,u,11%,6%
COc1ccc(CCNC(=O)c2ccc(Cl)c(S(=O)(=O)N3CCCC3)c2)cc1,x,12µM*,6.6µM*,5%,1%
CCOC(=O)c1ccc(-c2c(C(=O)OCC)oc3cc(O)c(CC)cc3c2=O)o1,u,10µM*,u,11%,3%
O=C(CSc1nnc(NC(=O)c2ccccc2C(=O)O)s1)Nc1ccccc1Cl,x,-27%,13µM*,-4%,-7%
Cc1ccc(S(=O)(=O)Nc2c(C)n(C)n(-c3ccccc3)c2=O)cc1C(=O)OCC(=O)N1CCCC(C)C1 (stereo unspecified),x,-15%,-29%,-24%,9%
CCCC(=O)N1c2nc(-c3ccco3)nn2C2(CCCCC2)[C@@H]2CCCC[C@@H]21,x,x,x,x,35µM*
COc1ccc(/C=C2\SC(=O)N(CCc3nnc(N)s3)C2=O)cc1,6%,70%,64%,-6%,9%
COc1ccc(NC(=O)/C(C#N)=C/c2cc(C)n(-c3ccc(F)cc3)c2C)cc1,x,x,x,x,-5%
CCn1ccnc1CN(C)Cc1cn(-c2ccc(C)cc2)nc1-c1cccc(C)c1,3%,6.6µM*,u,17%,5%
O=C(Nc1cccc(-c2ccc(N3CCOCC3)nn2)c1)c1ccc([N+](=O)[O-])cc1,x,u,9.3µM*,0%,0%
Cn1c(=O)c2c(nc(CN3CCN(C(=O)c4ccco4)CC3)n2CC(N)=O)n(C)c1=O,1%,42%,1%,12%,u
O=c1cc(CSc2ccc(Cl)cc2)nc(-c2ccccn2)[nH]1,-96%,2.3µM*,1.9µM*,-38%,-3%
SMILES,NS1 function inh,Pf growth 48h,Pf growth 96h,AMA1-RON2 inh,Sm TGR block
Cc1cc(C)n(CC(O)COCc2ccccc2)n1 (stereo unspecified),3%,6%,12µM*,0%,0%
O=C(c1ccco1)N1c2ccccc2Sc2ccccc21,-33%,u,18%,4%,u
COc1ccc(NC(=O)C2CCCN(S(=O)(=O)c3ccc4[nH]c(=O)ccc4c3)C2)cc1OC (stereo unspecified),-7%,24%,12µM*,-1%,-20%
NS(=O)(=O)c1ccc(CCNC(=O)CSc2nc3ccsc3c(=O)n2Cc2ccccn2)cc1,x,x,x,19%,x
COc1cc(OC)cc(-c2c(-c3cccs3)c3cc(-c4cnc(OC)nc4)ccc3n2C)c1,x,1.9µM*,3.3µM*,-5%,-5%
Cc1c(N(C(=O)c2ccccn2)C2(C(=O)NC3CCCCC3)CCCCC2)c(=O)n(-c2ccccc2)n1C,x,-6%,u,-1%,1%
O=c1[nH]c(C2CCN(S(=O)(=O)c3ccccc3F)CC2)nc2c1nnn2Cc1ccc(F)cc1,18%,-16%,5%,-7%,-9%
CNC(=S)Nc1cccc(-c2cnc3ccccc3n2)c1,-3%,81%,97%,23%,11µM*
CC(C)c1cccc(-c2csc(C(C)(O)c3ccncc3)n2)c1 (stereo unspecified),x,x,x,-4%,x
Cc1ccc(CN(C(=O)c2ccco2)C(C(=O)NC2CCCC2)c2ccc(N3CCOCC3)cc2)cc1 (stereo unspecified),0%,10µM*,-18%,-3%,u
Cc1cccc(NC(=O)CSc2nnc(-c3cccs3)o2)c1,x,x,x,x,-5%
COc1ccc(NC(=O)CN(C)C(=O)c2cn(-c3ccccc3)nc2-c2ccc(OC)cc2)cc1,x,13µM*,u,22%,2%
O=C(c1ccncc1)N1c2ccccc2Sc2ccccc21,x,-7%,11%,-11%,-7%
O=C(c1cccc(Br)c1)c1cn(-c2ccccc2)nc1C(=O)c1ccccc1,3%,4.7µM*,u,-4%,0%
Cc1ccc(Cl)cc1N1CCN(C(=O)CN2C(=O)COc3ccc(S(=O)(=O)N4CCCCCC4)cc32)CC1,x,x,x,x,-2%
Cc1cccc(N(CC(=O)NC(C)(C)C)C(=O)CNC(=O)c2cccs2)c1C,3%,u,u,-8%,-20%
CCc1ccc(-c2nc(CS(=O)CC(=O)NCc3ccco3)c(C)o2)cc1 (stereo unspecified),29%,10%,u,-2%,40µM*
Cc1ccc(Sc2cc(C(=O)NCCCN(C)C)c3ccccc3n2)cc1,0%,-7%[0.00184 µM],u,1%,40µM*
CCn1nc(C)c2c(-c3ccccc3)cc(=O)n(C(C)C(=O)NCCC(C)C)c21 (stereo unspecified),x,x,x,x,-10%
CN1CCN(S(=O)(=O)c2ccc(N(C)Cc3ccc(OC(F)F)cc3)c([N+](=O)[O-])c2)CC1,x,-11%,u,u,-21%
CCOC(=O)c1ccccc1NC(=O)N1CCCN(S(=O)(=O)c2ccc3c(ccn3CC)c2)CC1,x,x,x,x,-19%
COCC(=O)Nc1nc2n(n1)C(c1ccc(Cl)cc1)CC(c1ccc(OC)cc1)N2 (stereo unspecified),8%,x,-94%,15%,25µM*
CC(CC(=O)N1CCN(c2ccccc2)CC1)S(=O)(=O)c1ccc2c(c1)NC(=O)CO2 (stereo unspecified),2%,-5%,5.9µM*,2%,-2%
O=C(Nc1ccc(F)c(Cl)c1)C1CCCC1,x,x,x,11%,x

# Screening results as filed in PubChem.
